Data published in PubChem BioAssay (NCATS).
Results filed as inconclusive are left out. The source made the active and inactive calls. The call rests on the fitted dose curve; in most records, active means well fitted curve in the direction sought with a large enough effect; inconclusive means small, poorly fitted or top-dose-only effect, or another doubt; inactive means no such curve, though single readings can be large; an effect the other way counts as inactive or inconclusive.

Assays:
[1] = molecular target: Glutathione peroxidase 1 (Homo sapiens) (UniProt P07203); experiment: Primary qHTS Assay for Inhibitors of Recombinant Selenoprotein Glutathione Peroxidase 1 (GPX1) (AID 1845191); further: nearly all actives have a fitted effect of over 65% in size; on activity, negative = inhibition: on the % scale 0 is the no-effect control and ±100 the full control effect
Sequence of Glutathione peroxidase 1 (Homo sapiens) (P07203 whole entry, looked up): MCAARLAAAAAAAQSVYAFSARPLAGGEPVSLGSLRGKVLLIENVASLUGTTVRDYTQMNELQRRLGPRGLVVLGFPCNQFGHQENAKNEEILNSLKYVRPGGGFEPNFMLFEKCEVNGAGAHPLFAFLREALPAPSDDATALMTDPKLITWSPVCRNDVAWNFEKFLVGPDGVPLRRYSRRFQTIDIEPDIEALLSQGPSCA
Outline: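 10 nM GPX1 + cpd, 30 min RT; start w/ 1 mM GSH, 0.5 mM cumene hydroperoxide, 0.5 mM NADPH, 100 nM GR, 0.01% BSA; buffer 50 mM Tris-HCl pH 7.5, 2 mM EDTA, 150 mM NaCl; Fl 340/450, 0 & 15 min.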

[2] = molecular target: Phospholipid hydroperoxide glutathione peroxidase GPX4 (Homo sapiens) (UniProt P36969); experiment: Primary qHTS Assay for Inhibitors of Recombinant Selenoprotein Glutathione Peroxidase 4 (GPX4) (AID 1845192); further: nearly all actives have a fitted effect of over 65% in size; on activity change, negative = inhibition: series mostly up to about 50 µM; on the % scale 0 is the no-effect control and ±100 the full control effect
Sequence of Phospholipid hydroperoxide glutathione peroxidase GPX4 (Homo sapiens) (P36969 whole entry, looked up): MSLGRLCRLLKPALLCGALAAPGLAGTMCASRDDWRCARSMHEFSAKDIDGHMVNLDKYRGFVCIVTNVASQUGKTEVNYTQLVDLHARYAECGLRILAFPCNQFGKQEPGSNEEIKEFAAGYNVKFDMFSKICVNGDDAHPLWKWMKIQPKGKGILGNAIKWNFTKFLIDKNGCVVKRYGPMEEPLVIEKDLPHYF
Outline: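 NADPH consumption, followed by fluorescence at 340/450 nm between 0 and 15 min, reports GPX4 activity via coupled glutathione reductase (100 nM). Enzyme 200 nM was pre-exposed to compound 30 min; 0.5 mM cumene hydroperoxide and 1 mM GSH served as substrates.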

[3] = molecular target: Luciferin 4-monooxygenase (Photinus pyralis) (UniProt P08659); experiment: Primary firefly luciferase (FLuc) qHTS assay for identification of artifact compounds. (AID 1845220); further: nearly all actives have a fitted effect of over 60% in size;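 on activity change, negative = inhibition: series mostly up to about 54 µM; plate controls were DMSO vehicle for no effect and no enzyme for full effect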
Outline: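 Compounds sat 15 min at room temperature with 10 uM luciferin and 10 uM ATP (pH 7.6 Tris acetate). Firefly luciferase (10 nM final) was then added, and luminescence was read 5 min later. Data normalized to no-enzyme and DMSO controls were Hill-fitted.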

[4] = Primary fluorescence-based thiol-reactive (MSTI) qHTS assay for identification of artifact compounds. (AID 1845221); further: nearly all actives have a fitted effect of over 65% in size; further: potency means the concentration at half of the fitted maximal effect;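 on activity change, negative = thiol reactive: series mostly up to about 54 µM; thiol-reactive compounds lower the probe fluorescence signal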
Outline: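 A multi-concentration qHTS design tested compounds against 4 uM MSTI, pH 7.4 phosphate-buffered saline. Plates were protected from light for 1 h at room temperature before imaging fluorescence.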

[5] = test system: Nanoluciferase (engineered Oplophorus gracilirostris luciferase); experiment: Primary Nanoluciferase (NLuc) qHTS assay for identification of artifact compounds. (AID 1845222);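 further: series mostly up to about 54 µM; 0% = DMSO and -100% = no enzyme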
Outline: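 Luminescence from secreted NLuc (filtered, 1:55-diluted S16 cell medium) read 5 min after Nano-Glo substrate; compounds preincubated 15 min, RT. Hill fits of inhibition normalized to DMSO and no-enzyme.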

[6] = Primary redox qHTS assay for identification of artifact compounds. (AID 1845223); further: potency means the concentration at half of the fitted maximal effect;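 on redox activity (% of DA3003): 0% = DMSO and 100% = reference compound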
Outline: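 Amplex Red (25 uM) and HRP (250 mU/mL) in HBSS, with compounds for 15 min, then 250 uM DTT for 30 min, room temperature, dark. Fluorescence 525/598 nm read; normalized to DMSO and 10 uM DA3003; Hill fit.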

CCC(COC)n1nnc2c(Nc3ccc(OC)cc3C)nc(C)cc21 (stereo unspecified)
inactive: Potency [1] | Potency [2] | Potency [3] | Potency [4] | Potency [5] | Potency [6]

N=c1nc2n(cc1F)C1OC(CO)C(O)C1O2 (stereo unspecified)
inactive: Potency [1] | Potency [2] | Potency [3] | Potency [4] | Potency [5] | Potency [6]

O=C(CN1C(=O)C2(CCCC2)NCC1c1cc(F)cc(F)c1)Nc1ccc2c(c1)CC1(C2)C(=O)Nc2ncccc21 (stereo unspecified)
inactive: Potency [1] | Potency [2] | Potency [3] | Potency [4] | Potency [5] | Potency [6]

C[C@H]1C(=O)N2c3ccccc3[C@@]3(O)C[C@@H]4C(=O)N[C@](C)(c5nc6ccccc6c(=O)n54)N1[C@@H]23
inactive: Potency [1] | Potency [2] | Potency [3] | Potency [4] | Potency [5]

CC(C)c1cc2c(c(O)c1O)[C@@]13CCCC(C)(C)[C@@H]1[C@H](OC3=O)C2=O
inactive: Potency [1] | Potency [2] | Potency [3] | Potency [5]
active: Potency [4] 2.33 µM | Potency [6] 16.5 µM

C=CC1(C)C=C2CCC3C(C)(C)C(O[C@@H]4O[C@@H](CO)[C@H](O)[C@H]4O)CCC3(C)C2CC1O[C@@H]1O[C@H](C)[C@H](O)[C@H](O)[C@H]1O (stereo partly specified)
inactive: Potency [1] | Potency [2] | Potency [3] | Potency [4] | Potency [5] | Potency [6]

COc1cc(N2CCOCC2)ccc1Nc1ncc(Cl)c(Nc2ccccc2NS(C)(=O)=O)n1
active: Potency [4] 1.34 µM
inactive: Potency [1] | Potency [2] | Potency [3] | Potency [5]

Cn1cc(-c2ccc3nnc(Sc4ccc5nn(C)cc5c4)n3n2)cn1
inactive: Potency [1] | Potency [2] | Potency [3] | Potency [4] | Potency [5] | Potency [6]

O=C(c1cccc(Cl)c1F)N1CCN(Cc2cccc(Nc3nccs3)n2)CC1
inactive: Potency [1] | Potency [2] | Potency [3] | Potency [4] | Potency [5]

C[C@@H]1O[C@@H](O[C@H]2[C@H](O[C@H]3[C@H](O)[C@@H](C(=O)O)O[C@@H](O[C@H]4CC[C@@]5(C)C(CC[C@]6(C)C5CC[C@]57OC[C@@]8(CCC(C)(C)CC85)[C@H](O)C[C@]76C)C4(C)C)[C@@H]3O[C@@H]3O[C@H](CO)[C@@H](O[C@@H]4OC[C@@H](O)[C@H](O)[C@H]4O)[C@H](O)[C@H]3O)O[C@H](CO)[C@H](O)[C@@H]2O)[C@H](O)[C@H](O)[C@H]1O (stereo partly specified)
inactive: outcome [1] inactive [at 9.52 µM] | outcome [2] inactive [at 9.73 µM] | activity change, negative = inhibition [3] 0.267% [at 11.6 µM] | activity change, negative = thiol reactive [4] 330% [at 11.5 µM] | activity, negative = inhibition [5] 0% [at 11.6 µM] | redox activity (% of DA3003) [6] 15% [at 11.5 µM]

c1ccc(-c2ncc(CN3CCN(c4ncccn4)CC3)[nH]2)cc1
inactive: Potency [1] | Potency [2] | Potency [3] | Potency [4] | Potency [5] | Potency [6]

O=C(O)c1ccccc1NC(=O)N1CCC(c2ccccc2C(F)(F)F)CC1
inactive: Potency [1] | Potency [2] | Potency [3] | Potency [4] | Potency [5] | Potency [6]

COc1ccc(-c2nc(-c3ccc(-c4cccc(Cl)c4)o3)[nH]c2-c2ccc(OC)cc2)cc1
inactive: Potency [1] | Potency [2] | Potency [3] | Potency [5] | Potency [6]
active: Potency [4] 4.23 µM

COc1ccc2[nH]c3c(-c4cccc5ccccc45)nccc3c2c1
inactive: Potency [1] | Potency [2] | Potency [3] | Potency [4] | Potency [5]

CC(C)(O)C1CCC(C)(C2CCC3(C)C4CCC5C(C)(C(=O)OC6OC(CO)C(O)C(O)C6O)C(O)CC(O)C56CC46CCC23C)O1 (stereo unspecified)
inactive: Potency [1] | Potency [2] | Potency [3] | Potency [4] | Potency [5] | Potency [6]

O=C(O)CCCCCC[C@H]1C(=O)NC(=O)N1CC[C@@H](O)C1CCCCC1
inactive: Potency [1] | Potency [2] | Potency [3] | Potency [4] | Potency [5] | Potency [6]

CC12CCC(OC3OC(CO)C(O)C(OC4OC(CO)C(O)C(O)C4O)C3O)CC1=CCC1C2CCC2(C)/C(=C3/COC(=O)C3)CCC12O (stereo unspecified)
inactive: Potency [1] | Potency [2] | Potency [3] | Potency [4] | Potency [5] | Potency [6]

C[C@H](O)[C@H](O)/C=C/c1cccc(O)c1CO
inactive: Potency [1] | Potency [2] | Potency [3] | Potency [4] | Potency [5] | Potency [6]

Cc1[nH]c2ccccc2c1CCNC(=O)c1ccccc1F
inactive: Potency [1] | Potency [2] | Potency [3] | Potency [5]
active: Potency [4] 4.23 µM

COC1CC(O[C@H]2CC[C@@]3(C)C(CCC4C3[C@H](OC(C)=O)[C@@H](OC(=O)/C=C/c3ccccc3)[C@]3(C)C(C(C)=O)CC[C@]43O)C2)OC(C)C1OC1CC(OC)C(OC2CC(OC)C(OC3OC(C)C(OC4OC(CO)C(O)C(O)C4O)C(OC)C3O)C(C)O2)C(C)O1 (stereo partly specified)
inactive: outcome [1] inactive [at 9.52 µM] | activity change, negative = inhibition [2] -9.21% [at 9.73 µM] | outcome [3] inactive [at 11.6 µM] | activity change, negative = thiol reactive [4] 2.39% [at 11.5 µM] | activity, negative = inhibition [5] -1.88% [at 11.6 µM] | redox activity (% of DA3003) [6] -6.18% [at 11.5 µM]

C/C1=C\CCC2=C[C@@H](OC2=O)c2c(C)coc2C1
inactive: Potency [1] | Potency [2] | Potency [3] | Potency [5] | Potency [6]
active: Potency [4] 11.9 µM
